Measurements taken from ChEMBL document CHEMBL1157539, “Thousands of chemical starting points for antimalarial lead identification” (Nature, 2010).

System: Plasmodium falciparum
Test: GSK_TCMDC: Inhibition of Plasmodium falciparum 3D7 in whole red blood cells, using parasite LDH activity as an index of growth. Test compounds present at 2uM
Format: functional

SMILES | Inhibition
CN(C)CCNCc1ccc(-c2ccc(-c3nc4ccccc4[nH]3)s2)cc1.O=C(O)C(F)(F)F | 100%
CC(C)CNCc1cccc(-c2cccc(CN(CCCN3CCN(C)CC3)C(=O)NC3CCCCC3)c2)c1.O=C(O)C(F)(F)F | 100%
CN1CCC(N2CCN(Cc3ccc(-c4cccc(-c5nc6ccccc6[nH]5)c4)cc3)CC2)CC1.O=C(O)C(F)(F)F | 99%
COc1ccc(-c2cnn3ccc(Nc4cc(OC)c(OC)c(OC)c4)nc23)cc1OC | 98%
COC(=O)COc1cc(C(=O)NCCCCN2CCC(c3ccc4c(c3OC)CCCC4)CC2)ccc1-c1ccc(Cl)cc1 | 97%
Cc1cc(-c2ccc(NC(=O)N3CCc4cc(Br)c(N5CCN(C)CC5)cc43)cc2)cc(C)n1 | 92%
Cc1ccc(Nc2nccc(Nc3ccc4c(c3)nc(Nc3cc(C(C)(C)C)on3)n4C)n2)cc1S(C)(=O)=O | 100%
COc1cccc(-c2cc(C(=O)NC3CCC(N4CCC(c5ccccc5C)CC4)CC3)[nH]n2)c1 (configuration not stated) | 99%
N#Cc1nc2ccc(OCCN(Cc3ccccc3C(F)(F)F)c3ccc(C#N)c(C(F)(F)F)c3)cc2s1 | 93%
CCOC(=O)NOC(C(=O)O)c1ccccc1 (configuration not stated) | 99%
CCCO[C@H](C(=O)OC)[C@@H](CC1Cc2ccccc2C1)C(=O)NCCC1=CCCCC1 | 93%
COc1ccc2cc(C=NNc3nc4ccccc4[nH]3)c(Cl)nc2c1 | 100%
CCOc1ccccc1CNc1nccc(NCCc2cn(C)c3ccccc23)n1 | 98%
Cc1[nH]c(C)c(-c2ccc(-c3ccc(Cl)cc3)nc2)c(=O)c1Br | 97%
COc1ccc(C=Cc2cc(=N)c3ccccc3[nH]2)cc1.I | 93%
Cc1ccc(-c2cc(C(=O)Nc3ccc(S(=O)(=O)N(C)Cc4ccccc4)cc3)[nH]n2)c(O)c1 | 99%
O=C(NC1CC1)c1cnc(N2CCC(c3ccccc3)CC2)c(Cl)c1.O=C(O)C(F)(F)F | 94%
CC(C)CCN(Cc1cncn1Cc1ccccc1F)C(=O)c1cncc(-c2ccccc2)c1 | 96%
Cc1cccc2nc(-c3ccc(-c4ccc(CNCC5CCCO5)cc4)cc3)[nH]c12.O=C(O)C(F)(F)F (configuration not stated) | 100%

SMILES | Inhibition
O=C(Nc1cccc(CN2CCCN(CCc3ccccc3)CC2)c1)c1cc2ccccc2s1.O=C(O)C(F)(F)F | 93%
O=C(NCCN1CCCCC1)c1cccc(Nc2nccc(Nc3ccc(Oc4ccccc4)cc3)n2)c1 | 99%
C=CCNc1cc(-c2ccccn2)nc(-c2ccccn2)n1 | 94%
CCCCOc1ccc(C(O)C(CN2CCCCC2)c2ccccc2)cc1 (configuration not stated) | 90%
CC(C)(C)c1cc(C(=O)N2CCN(c3ncccc3C(F)(F)F)CC2)n(Cc2ccccc2)n1 | 100%
COc1ccc([N+](=O)[O-])cc1N(Cc1ccccc1-c1ccccc1)S(=O)(=O)c1ccc(C(F)(F)F)cc1 | 96%
Cl.N#Cc1ccc2c(c1)CN(CCC1CCC(NC(=O)c3cc4ccccc4cc3N)CC1)CC2 (configuration not stated) | 80%
Cl.N#Cc1ccc2c(c1)CCN(CCC1CCC(Nc3ncnc4ccccc34)CC1)C2 (configuration not stated) | 100%
CCC(C)NS(=O)(=O)c1ccc2nc(Nc3ccc(C)cc3)n(C3CCCCC3)c2c1 (configuration not stated) | 97%
O=C(O)C(F)(F)F.c1cc(CN2CCN(CCN3CCOCC3)CC2)cc(-c2cccc(-c3nc4ccccc4[nH]3)c2)c1 | 100%
COc1ccc(-c2cccc(NC(=O)c3ccc(Cl)cc3)c2)cc1CN1CCC(O)CC1.O=C(O)C(F)(F)F | 100%
CCOC(=O)C1=C(C)NC2=C(C(=O)CC(C)(C)C2)C1c1ccc(Cl)cc1 (configuration not stated) | 96%
OC(CNCc1ccccc1)c1cc(OCc2ccccc2)cc(OCc2ccccc2)c1 (configuration not stated) | 98%
O=C(C=Cc1ccc(-c2nc3ccccc3[nH]2)cc1)NC1CCN(Cc2ccccc2)CC1 | 99%
Cc1ccnc2nc(C(=O)Nc3cc(C(F)(F)F)ccc3N3CCCCC3)nn12 | 96%
COc1ccc(NC(=O)[C@H](Cc2ccccc2)Nc2cc(C)nc(NCCc3cccs3)n2)cc1.O=C(O)C(F)(F)F | 100%
O=C(NCCCCN1CCC(c2ccc3c(c2O)CCCC3)CC1)c1ccc(-c2ccc(Cl)cc2)cc1 | 98%
Cc1nn(C)c(C)c1CN(Cc1nc(-c2cccc(Oc3ccccc3)c2)oc1C)C1CC1 | 100%
